Test results taken from PubChem BioAssay (EPA / NIEHS).
Activity calls are given as the source filed them. How the source made its calls: active means hit-call score of the fitted dose curve at least 0.9, where 1 is the maximum; inactive means score below 0.9. Peptide text beside a SMILES is read from it.

assay: CCTE_Shafer_MEA_acute_firing_rate_mean: CCTE's Neural Acute Assay for Mean Firing Rate, Shafer Lab (AID 2284009)
Protocol: CCTE_Shafer_MEA_acute assay is conducted using Axion Biosystems 48 well microelectrode array (MEA) plates and Maestro recording system. Each well of the MEA plate contains a grid of 16 microelectrodes embedded in the culture surface. Electrically active cells, such as neurons, can be cultured over the electrodes, and electrical activity in these cells can be recorded extracellularly. The spontaneous firing of neurons is captured from each electrode on a microsecond timescale providing both temporally and spatially precise data. […] The CCTE_Shafer_MEA_acute assay uses primary cultures of rat cortical neurons. As these cultures mature over time, neural networks develop functional activity and form cohesive networks in which electrical activity can be highly coordinated. Baseline 40-minute recordings are made on days post-plating 13 or 15, followed by a secondary 40-minute recording after chemical exposure.CCTE_Shafer_MEA_acute_firing_rate_mean is a component of the CCTE_Shafer_MEA_acute assay. It measures the frequency number of spikes (action potential firings) as the total number of spikes divided by the length of the recording in a microelectrode array (MEA) using Axion Biosystems Maestro 768 channel amplifier with the AxIS adaptive spike detector. The firing rate is divided by the number of electrodes to report a well-mean value. The recordings before and after chemical treatment are used to calculate a percent change in the mean firing rate in each well.Data from the assay component CCTE_Shafer_MEA_acute_firing_rate_mean was analyzed into 1 assay endpoint. This assay endpoint, CCTE_Shafer_MEA_acute_firing_rate_mean, was analyzed in the negative analysis fitting direction relative to DMSO as the negative control and baseline of activity. Using a type of functional reporter, gain or loss-of-signal activity can be used to understand electrical activity.
Spontaneous activity in the cortical cultures was recorded using an Axion Biosystems Maestro 768 channel amplifier and Axion Integrated Studios (AxIS) v1.8 (or later) software. The amplifier recorded from all channels simultaneously (gain = 1200 x; sampling rate = 12.5 kHz/channel): raw signals were filtered with a Butterworth band-pass filter (300-5000 Hz), which filters out slower local field potentials leaving only fast potentials, i.e., "spikes", arising from extracellular currents associated with action potentials (Pine 2006; Wheeler and Nam 2011). On-line spike detection of filtered signals was conducted with the AxIS adaptive spike detector, using a threshold of 8x the root mean squared (rms) noise on each channel. Any electrodes with rms noise levels greater than 5 uV were grounded (e.g., no data were recorded). Once grounded, an electrode was grounded for the duration of the experiment. All recordings were conducted at 37 C. Wells were deemed usable if on the day of the exposure >/= 10 electrodes were active (defined as >/= 5 spikes/min). On DIV 13 or 15, a minimum of three wells from one cortical culture preparation were treated with each compound (0.03-40 uM). Prior to recording baseline activity, each mwMEA plate was placed in the Maestro at 37 C and allowed to sit for 20 min while firing rates stabilized. Baseline activity (40 min) was recorded before the addition of each compound. An additional 40 min of spontaneous activity was recorded in the presence of each compound. Changes in network parameters relative to baseline were assessed following compound treatment.

Row | Compound | outcome | AC50
1 | CCCC(C)C(=O)OCC (stereo not drawn) | inactive | –
2 | Oc1ccccc1Cc1ccccc1O | – | 207 nM (active)
3 | Cc1c(C(=O)c2c[nH]n(C)c2=O)ccc(S(C)(=O)=O)c1C1=NOCC1 | inactive | –
4 | CCCCCCCCCCCC(=O)N(C)CC(=O)O | inactive | –
5 | CC(C)C(=O)OCCc1ccccc1 | inactive | –
6 | c1ccc(Nc2cccc3ccccc23)cc1 | – | 979 nM (active)
7 | Nc1nc(N)nc(-c2ccccc2)n1 | inactive | –
8 | C1CNCCN1 | inactive | –
9 | CC1(C)CC(O)CC(C)(C)N1[O] | inactive | –
10 | Nc1cccc(N)n1 | – | 3.19 nM (active)
11 | COC(=O)[C@H](Cc1ccccc1)NC(=O)[C@@H](N)CC(=O)O (H-Asp-Phe-OMe) | inactive | –
12 | CC(CCC(=O)O)(c1ccc(O)cc1)c1ccc(O)cc1 | inactive | –
13 | CC/C=C\CCOC(=O)c1ccccc1O | inactive | –
